High-throughput results: PubChem BioAssay, several laboratories
Shown are actives, neighbours in structure and some others; about 4.1% of the full set was active somewhere.
TRPM1 prom inh – inhibitors of MITF-dependent TRPM1 promoter reporter, primary screen, cell-based, SK-MEL-5, single point, luciferase. inhibition, % at 12.5 µM. SK-MEL-5 TRPM1 promoter luciferase, 24 h. 330,000 compounds, 0.83% hits. AID 488899, 2010;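 active means mean inhibition across replicates of 60% or more, whatever share of single replicates reaches that level; inconclusive means some that reach 60%, reason not given; inactive means mean inhibition across replicates below 60%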
TWEAK Fn14 block – inhibitors of TWEAK-Fn14 signaling, primary screen, luciferase reporter cells, uHTS | inhibition, % at 10 µM | TWEAK-stimulated Fn14 reporter cells, luciferase luminescence, 8 h | 360,000 compounds, 2% hits; in the data active means inhibition above about 50%
Peg3 promoter – Peg3 promoter-driven luciferase inhibitors, primary screen, cell-based, HeLa, luciferase luminescence. HeLa PEG-Prom luciferase reporter, overnight. inhibition, % at 20 µM. 360,000 compounds, 1.7% hits;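 active means inhibition of at least 50% at 20 µM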
LMP1 NFkB inh – EBV LMP1-driven NF-kappaB luciferase reporter inhibitors, primary screen, cell-based, luminescence, single point | LMP1-induced NF-kappaB luciferase reporter cells | inhibition, % at 12.5 µM | 350,000 compounds, 0.69% hits; in the data active means inhibition above about 41%; inconclusive means no clear call, values can overlap the other calls
TROY signal inh – inhibitors of TROY-driven NF-kB signaling, primary screen, Q293 LMP1-TROYcd cells, NF-kB luciferase, uHTS | Q293 LMP1-TROYcd NF-kB luciferase reporter, 4 h | inhibition, % at 10 µM | 360,000 compounds, 0.98% hits;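 active means compounds whose plate-normalised and pattern-corrected inhibition of the luciferase reporter signal at the single screening dose is 50% or more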
Shn3 inh set2 – reduction of Shn3 3'UTR firefly luciferase signal, primary screen, Schnurri-3 inhibitor project, cell-based, Clone20 osteoblasts, set 2 | Clone20 osteoblast Shn3 3'UTR firefly luciferase, 24 h | inhibition, % at 12.5 µM | 360,000 compounds, 0.52% hits;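 active means mean inhibition of at least 75% with every replicate also reaching 75%; inconclusive means mean inhibition at least 75% but some replicate below; inactive means mean inhibition below 75%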
A number is an active result; n = inactive; u = inconclusive; x = no result given; ! = not active in a repeat.

SMILES | TRPM1 prom inh | TWEAK Fn14 block | Peg3 promoter | LMP1 NFkB inh | TROY signal inh | Shn3 inh set2
CCOC(=O)c1c(N)sc2c1CCCC2 | n | n | n | n | n | n
COc1ccc(C2c3ccc4ccccc4c3Oc3ncn(CCN4CCOCC4)c(=N)c32)cc1OC (stereo not drawn) | n | n | n | n | n | n
Cc1noc(/C=C/c2ccccc2F)c1S(=O)(=O)N1CCC(C(=O)N2CCN(C)CC2)CC1 | n | n | n | n | n | n
Cc1ccccc1CN1C(=O)[C@@H]2Cc3c([nH]c4ccccc34)C(C)(C)N2C1=O | n | n | n | n | n | n
CC(C)Cn1c(N)c(S(=O)(=O)c2cccs2)c2nc3ccccc3nc21 | n | n | n | n | 67.2 | n
COc1cc(OC)c2c(-c3ccccc3)cc(=O)oc2c1C(CCN1CCN(c2ccccc2)CC1)c1ccc(N(C)C)cc1 (stereo not drawn) | n | n | n | n | n | n
CC(C)c1ccc(CC(=O)N2CCC2(C)C(=O)Nc2ccc3c(c2)OCCO3)cc1 (stereo not drawn) | x | 51 | n | x | n | n
CCN1CCN(Cc2ccc(NC(=O)c3cc(NC(=O)c4cc5cccc(OC)c5o4)cc(OC)c3)cc2C(F)(F)F)CC1 | n | 60! | 104 | n | n | 99
COc1ccc(CNCCC(c2ccc(OC(C)C)cc2)C(C)C)cc1OC (stereo not drawn) | n | n | n | n | n | n
O=S(=O)(c1cccc2c(S(=O)(=O)N3CCCC3)cccc12)N1CCCC1 | n | n | n | n | n | n
O=C(O)CNC(=O)C12CC3CC(CC(Cl)(C3)C1)C2 | n | n | n | n | n | n
Nc1nc(F)nc2c1ncn2[C@@H]1O[C@H](CO)[C@@H](O)[C@H]1O | 93 | 87 | 95 | 91 | 51 | 96
CSC(SC)=C(C#N)C(=O)c1ccccc1 | 65 | n | 99 | n | n | n
Cc1c(C(=O)N2CCOCC2)sc(NC(=O)c2ccccc2F)c1C#N | n | n | n | n | n | n
O=C(NCCN1CCNC1=O)c1ccc2sc([C@@H]3O[C@H](CO)[C@H](O)[C@H](O)[C@H]3O)nc2c1 | x | n | n | x | n | n
CCc1ccc([C@@H]2CC=C(C(=O)O)[C@H](c3ccccc3)N2S(=O)(=O)c2ccc(C)cc2)cc1 | n | n | n | n | n | n
O=C(NC(NC(=S)Nc1cccc(C(=O)O)c1)C(Cl)(Cl)Cl)OCc1ccccc1 (stereo not drawn) | n | n | n | n | n | n
O=C(COC(=O)c1n[nH]c2ccccc12)Nc1cccc(S(=O)(=O)N2CCOCC2)c1 | n | n | n | n | n | n
COc1ccccc1-c1cc2nc(-c3ccccc3)cc(N3CCN(C(=O)c4ccoc4)CC3)n2n1 | x | n | 81 | n | n | n
CCCNC(=O)c1ccc(N2CCC3(CC2)CC(c2cccc(Br)c2)=NO3)c(NC(=O)c2ccc(Cl)c([N+](=O)[O-])c2)c1 | n | n | 73 | n | n | n
Cc1cc(C)cc(CC2CC(=O)N(c3cc(C)ccc3C)C2=O)c1 (stereo not drawn) | n | n | n | n | n | n
CC(C)N(Cc1ccccc1)C(=O)COC(=O)CCC(=O)c1ccc(F)cc1 | n | n | n | n | n | n
COc1ccc(C(=O)/C=C/C(=O)N(CC(=O)NC2CCCCC2)CC2CCCO2)c(O)c1 (stereo not drawn) | 98.3 | 83.6 | 105.8 | n | 50.2 | n
CCc1ccc(OCC(=O)Nc2ccc(-c3cc4ccccc4oc3=O)c(OC)c2)cc1 | n | 73 | n | n | n | n
O=c1[nH]c2ccccc2cc1CN(Cc1cccnc1)S(=O)(=O)c1ccc(Cl)cc1 | n | n | n | n | n | n
SMILES | TRPM1 prom inh | TWEAK Fn14 block | Peg3 promoter | LMP1 NFkB inh | TROY signal inh | Shn3 inh set2
Cc1cc(NCCCn2ccnc2)n2nc(C)c(-c3ccccc3)c2n1 | n | n | n | n | n | n
CC(O)(c1ccncc1)c1nc(-c2cccc(C(F)(F)F)c2)cs1 (stereo not drawn) | x | n | n | x | n | 85
Cc1ccc(C)c(NC(=S)NC(NC(=O)N(C)C)C(Cl)(Cl)Cl)c1 (stereo not drawn) | n | n | n | n | n | n
Cc1c(Cl)cnc(NC(=O)COC(=O)C2CC3CCCC(C2)C3=O)c1Cl (stereo not drawn) | n | n | n | n | n | n
N/C(=N\OC(=O)c1cccc(C(F)(F)F)c1)c1cnccn1 | n | n | n | n | n | n
COc1ccc(NC(=S)NC(NC(=O)/C=C/c2ccccc2)C(Cl)(Cl)Cl)cc1 (stereo not drawn) | n | n | 53.3 | n | n | n
COc1cccc(C(=O)O/N=C(\N)c2ccccn2)c1OC | n | 81.0 | n | 51.8 | n | n
N=c1c2c(ncn1CCCO)Oc1ccc3ccccc3c1C2c1ccccc1 (stereo not drawn) | x | n | n | x | n | n
CN(CCc1ccccc1)C(=O)c1ccc(NC(=O)Cc2ccc(NC(=O)C3CCCN(C(=O)C4CCC4)C3)cc2)cc1 (stereo not drawn) | n | n | n | n | n | n
CN(C)c1ccc(/C=C2\N=C(C(C)(C)C)OC2=O)cc1 | n | n | n | n | n | n
Oc1ccccc1C=NNC(=S)Nc1ccc(F)cc1 | n | n | n | n | n | 90
COc1ccccc1N(C)S(=O)(=O)c1ccc(C(=O)OCC(=O)NCCC2=CCCCC2)cc1 | n | 54 | n | n | n | n
COc1ccc(O)c(/C=N/NC(=S)Nc2cccc(S(=O)(=O)N(C)C)c2)c1 | n | n | n | n | n | 90
Cc1cccc(/C=C(\c2nc3ccccc3[nH]2)S(=O)(=O)c2ccccc2)c1 | 86 | 75 | 112 | n | n | 93
Cn1c(=N)n(CC(=O)c2ccc(Br)s2)c2ccccc21 | n | n | n | n | n | n
CC(=O)NC(NC(=S)Nc1ccc(N=Nc2ccccc2)cc1)C(Cl)(Cl)Cl (stereo not drawn) | n | 62.8 | n | n | n | n
COc1ccc2nc(NC(=O)c3sc4nc(C)cc(C)c4c3N)sc2c1 | n | n | n | n | n | n
C[C@H](CO)N1C[C@H](C)[C@@H](CN(C)S(=O)(=O)c2ccc(F)cc2)Oc2ccc(NC(=O)NC3CCCCC3)cc2C1=O | n | n | n | n | n | n
CCc1ccc(S(=O)(=O)Nc2ccc(O)c3ccccc23)cc1 | n | 94 | n | n | n | n
Clc1cccc(Nc2nc(-c3cccnc3)cs2)c1 | n | n | n | n | n | n
CN(C)C1=NC[C@H](Cc2ccccc2)N1CCCC1CCCC1 | n | n | n | n | n | 86.1
COc1ccc(NC(=O)c2cc3c(=O)n(C)c4ccccc4c3s2)cc1OC | n | n | n | n | n | n
CC(C)N=c1scc(-c2cccs2)n1/N=C/c1ccc(O)c(O)c1O | n | 54.3 | n | n | n | 88.4
COc1ccc(-c2cc(C(=O)O)c(C)o2)cc1OC | n | 98 | n | n | 59 | n
CC(C)CNC(=O)NC(=O)COC(=O)c1ccccc1Sc1ccc(C(F)(F)F)cc1[N+](=O)[O-] | n | 57.4 | n | n | n | n
CC(=Cc1ccccc1)C=C1SC(=S)N(CCCC(=O)Nc2ccc(C(=O)O)cc2)C1=O | x | 64 | n | x | n | n
O=C(CCCOc1ccc(Cl)cc1Cl)NCCCO | n | n | n | n | n | n
CCN(CC)S(=O)(=O)c1ccc(N=NC2=C(O)CCCC2=O)cc1 | n | n | n | 63 | n | n
